Rows were chosen to be rich in hits. Some 7.8% of all compounds tested hit in one or more screens of this group.
HCV inh: qHTS Assay for Inhibitors of Hepatitis C Virus (HCV). AID 651820, 2012. Potency, µM (series often up to 41.8 µM), for the others: at the top dose activity change, negative = inhibition, usual class: inhibitors. Huh7.5.1 HCVcc-Cre infection, luciferase reporter, 44 h. actives 3.4% (n = 340,000); active = well fitted inhibition curve with a large enough effect; inconclusive = small, poorly fitted or top-dose-only effect, or another doubt; inactive = no such curve, though single readings can be large or run the other way; also: potency is read from the fitted curve at half-maximal effect
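Reporter virus HCVcc-Cre (~0.5 moi) infects cells exposed to compound; seeding density 1,000 cells/well with 4 h settling beforehand. Luminescence, 15 sec read, taken 44 h post-infection following a 15 min RT substrate incubation.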
MARV entry inh: qHTS for inhibitors of binding or entry into cells for Marburg Virus; actives 1.8% (n = 300,000); AID 540276, 2011; Marburg virus pseudotyped entry inhibition, cell reporter; Potency, µM (doses to about 37.8 µM), inactives show at the highest dose activity change, negative = inhibition, actives largely listed as inhibitors; calls by dose curve; tested in HEK293 cells; also: potency is read from the fitted curve at half-maximal effect
Vaccinia mCherry: qHTS for Stage-Specific Inhibitors of Vaccinia Orthopoxvirus: mCherry Reporter Primary qHTS; Vaccinia virus mCherry reporter infection, fluorescence; Potency, µM (titrated, usually from 36.5 µM), inactives show top-dose activity change, negative = inhibition, usual class: inhibitors; actives 0.63% (n = 310,000); AID 720579, 2013; calls by dose curve; tested in A549 cells; also: potency is read from the fitted curve at half-maximal effect; nearly all actives have a fitted effect of over 35% in size
HCMV inh: qHTS Assay for inhibitors of the human cytomegalovirus (HCMV). AID 1259415, 2018. activity change, negative = inhibition, % at 57.5 µM. actives 4.5% (n = 410,000). HFF cells, HCMV-luciferase reporter, 72 h; hits give low values; in the data active = activity change below about -60%; inconclusive = no clear call, values can overlap the other calls; inactive = above about -39%
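Steps: HFFs plated, 16 h 37C; compounds added; HCMV-luciferase added to MOI 1 PFU/cell; 72 h 37C; OneGlo reagent, 5 min room temperature; luminescence read, normalized to controls.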
Lassa entry inh: qHTS for Inhibitors of binding or entry into cells for Lassa Virus. Lassa virus pseudotype entry inhibition, cell reporter. Potency, µM (doses to about 37.9 µM), without a hit: top-dose activity change, negative = inhibition, usual class: inhibitors. actives 1.2% (n = 300,000); calls by dose curve; tested in HEK293 cells; also: potency is read from the fitted curve at half-maximal effect; nearly all actives have a fitted effect of over 50% in size
VACV Venus inh: qHTS for Stage-Specific Inhibitors of Vaccinia Orthopoxvirus: Venus Reporter Primary qHTS; Vaccinia virus Venus reporter expression, fluorescence; Potency, µM (highest dose often 36.5 µM), without a hit: at the top dose activity change, negative = inhibition, actives largely listed as inhibitors; actives 0.46% (n = 330,000); AID 720580, 2013; calls by dose curve; tested in A549 cells; also: potency is read from the fitted curve at half-maximal effect; nearly all actives have a fitted effect of over 30% in size
Active calls of the source: *; i = inactive; ? = inconclusive; . = no result given; + = active, no number; ! = not confirmed by another sample; [ ] = remark or other dose. % is scaled to controls: 0 for no effect and ±100 for the full control effect.

SMILES	HCV inh	MARV entry inh	Vaccinia mCherry	HCMV inh	Lassa entry inh	VACV Venus inh
COC(=O)c1cc(S(=O)(=O)N2CCC(c3ccccc3)C2)c[nH]1 (stereo not given)	11µM*	.	.	-38	.	.
COc1ccccc1N1CCc2c(C)nc3c(OC)cccc3c21	?	?	.	.	-14%	.
Cc1cc(C)cc(NC(=O)c2cc(S(=O)(=O)N3CCc4ccccc43)cn2C)c1	.	.	-14%	-20	?	-16%
COc1ccc(NC(=O)Nc2ccc(OCc3ccccc3)cc2)cn1	?	.	.	-27	.	.
CNc1nc(-c2ccc([N+](=O)[O-])cc2)cs1	-13%	2%[46.1 µM]	.	-74*	18%	-19%
Cc1ccc(-c2nonc2NC(=O)c2ccc(F)cc2)cc1C	.	5%[46.1 µM]	-6%	-24	-1%[46.1 µM]	-10%
CC(=NNc1nc2ccccc2s1)c1ccncn1	?	?	2.8µM*	-100*	?	?
COCC1CCCN(Cc2ccc3c(c2)CN(C(=O)c2ccc(OC)nc2OC)CCO3)C1 (stereo not given)	.	.	-7%	.	.	6%
CCC(Oc1ccccc1-c1nnc(-c2ccccc2)o1)C(=O)Nc1ccc(C(C)=O)cc1 (stereo not given)	.	.	-1%	15	?	-14%
CCc1ccc(-c2cn3c(n2)SCC3)cc1	6%	?	?	83	-15%[46.1 µM]	-19%
Cc1cccc(CNC(=O)c2ccc(NC(=O)N3CCSc4ccccc43)cc2)c1	.	13%[46.1 µM]	-1%	8	-13%[46.1 µM]	-5%
COc1ccc(S[C@]2(c3nc(C)no3)CC(=O)N[C@@H]2c2ccc(OC)cc2)cc1	.	.	.	-2	.	.
S=C(NCCc1ccc(Cl)cc1)NC1CCCCC1	-26%	?	-23%	60	?	-8%
CCn1c2c(c(=N)c3c1CCC3)CCC2	2%	?	-11%	-84*	2%	19%
Cc1cccc(NC(c2ccc(O)cc2)c2ccc3ccc(C)nc3c2O)n1 (stereo not given)	?	-2%	.	-36	21µM*	.
CN(C)c1ccc(/C=C2\CCc3ccccc32)cc1	.	.	23%	.	.	12%
Cc1cnc(SCc2ccccn2)nc1C1CCCN(C(=O)c2ccc3c(c2)OCCO3)C1 (stereo not given)	.	.	-12%	.	.	-6%
O=C(Nc1nc2cc3c(cc2s1)OCCO3)C1=COCCO1	-4%	.	.	+	.	.
CN1C2CCC1/C(=C/c1ccccn1)C(=O)/C2=C\c1ccccn1	3.5µM*	1.3µM*	2.5µM*	-101*	2.3µM*	6.3µM*
Nc1[nH]c(C(=O)c2ccccc2)c(-c2ccccc2C(F)(F)F)c1C(=O)NCCc1c[nH]c2ccccc12	.	.	?	-61*	.	?
CC(=O)N1c2c(cc(Br)cc2S(=O)(=O)N2CCN(c3ccccc3F)CC2)CC1C (stereo not given)	?	?	-13%	-67*	.	-15%
CCc1nn(CC(=O)NC2CC2)c(=O)c2cc3c(OC)cccc3n12	.	-14%[46.1 µM]	1%	12	.	-4%
CCN(CC)c1ccc(/C=C/c2ccc3ccccc3n2)cc1	.	.	i	.	.	i
CC(=O)n1cc(-c2ccncc2)c2ccccc21	10µM*	.	i	-94*	.	-17%
COc1cc(C2C3=C(COC3=O)Oc3cc4c(cc32)OCO4)cc(OC)c1OC (stereo not given)	?	?	?	-84*	?	?
SMILES	HCV inh	MARV entry inh	Vaccinia mCherry	HCMV inh	Lassa entry inh	VACV Venus inh
CCOc1ccc(Nc2cc(C)nc3ccc(C)cc23)cc1	?	?	-23%	-74*	11µM*	-27%
COc1ccccc1NC(=O)c1sc2nc(C)c(C(=O)Nc3ccc(C)cc3C)c(-c3cccs3)c2c1N	.	-21%[46.1 µM]	-11%	-21	-4%[46.1 µM]	1%
CCc1ccccc1N1C(=O)N(Cc2cccc(Cl)c2)c2ccccc2S1(=O)=O	.	.	-1%	-105*	-23%[46.1 µM]	-1%
O=C(CCl)NN1C(=O)NC2(CCCCC2)C1=O	5%	.	.	-33	.	.
Cc1csc(SCC(=O)c2cc(C)n(Cc3cccs3)c2C)n1	10µM*	0.5µM*	-30%	-94*	0.79µM*	?
Cc1ccc(Nc2nc(N)nc(CSc3nc4ccccc4s3)n2)cc1	?	?	?	-91*!	?	?
CC(C)Cn1c(N)c(C(=O)COC(=O)c2ccc3c(c2)OCCO3)c(=O)n(C)c1=O	7.1µM*	?	.	?	?	.
O=S(=O)(Nc1ccc(NS(=O)(=O)c2ccccc2)cc1)c1ccccc1	.	.	-2%	-14	.	-8%
O=C(/C=C/c1ccco1)N(Cc1ccc(Cl)cc1)C1CCS(=O)(=O)C1 (stereo not given)	1.1µM*	-21%[46.1 µM]	-17%	-23	-2%[46.1 µM]	-9%
Cc1ccc(C2C3=C(CC(C)(C)CC3=O)OC3=C2C(=O)CC(C)(C)C3)cc1	11%	-7%[46.1 µM]	0%	-20	?	-13%
Cc1cc2nc(-c3ccc(SCC(=O)Nc4ccc5c(c4)OCCO5)nc3)[nH]c2cc1C	-19%	?	i	-68*	-16%	-12%
CCCN1CNc2c(c(=O)[nH]c(=S)n2CCC)C1	.	.	i	.	.	-5%
CCC1CCCCN1CCCNC(=O)c1ccc2c(c1)N(Cc1ccccc1)C(=O)c1ccccc1S2(=O)=O (stereo not given)	.	?	-15%	?	-22%[46.1 µM]	-16%
Cc1cc(C(=O)CSc2nnc(-c3ccco3)o2)c(C)n1-c1ccc2c(c1)OCCO2	13µM*	-15%	.	-28	?	-18%
Cc1cccc(-c2noc(CCCC(=O)Nc3cccnc3)n2)c1	?	-29%	-21%	-25	-8%	-5%
S=C(Nc1ccccc1)Nc1cccc(Br)c1	-5%	.	.	-33	.	.
CC(=O)N1CCCc2cc(S(=O)(=O)Nc3ccc(C)c(F)c3)ccc21	.	.	i	-6	10%[46.1 µM]	-10%
Cc1c(C(=O)NCc2ccc(F)cc2)sc2nc(-c3ccccc3)cn12	.	.	-21%	28	-20%[46.1 µM]	-19%
Cc1ccc(OCC(=O)NC(=S)Nc2cccc(NC(=O)c3ccc(Cl)cc3Cl)c2)cc1	-25%	5%	-26%	-73*	9%	-10%
Cc1ccccc1NC(=O)c1cc(C(=O)c2cc(Cl)ccc2O)cn(-c2ccccc2C)c1=O	13µM*	?	?	-65*	?	?
CCN(CC)CCOC(=O)c1ccc(NC(=O)c2nn(-c3ccc(C)cc3)c(=O)c3c2c2ccccc2n3C)cc1	.	?	5.6µM*	-100*	-6%[46.1 µM]	5µM*
O=C(O)c1[nH]c2ccc(Cl)cc2c1CC(=O)N1CCN(C(=O)c2ccco2)CC1	11%	11%	.	6	10%	-14%
